Test results reported in PubChem BioAssay AID2685 (National Center for Advancing Translational Sciences (NCATS), 2010).
In all, about 320,000 compounds went through this assay and about 2,100 (0.66%) were called active. Another 53% or so got no clear call; they are omitted. The call rests on the fitted dose curve; in most records, active means well fitted inhibition curve with a large enough effect in the signal ratio, with a control signal flat (not every such curve was filed as active); inconclusive means small, poorly fitted or top-dose-only effect, or effect the other way, or a change in a side signal; inactive means flat fitted curve, though single readings scatter; the % refers to the signal ratio. Shown is part of a subset that was picked to be rich in actives.

assay: qHTS Assay for Lipid Storage Modulators in Drosophila S3 Cells; details: BODIPY lipid droplet fluorescence, 18-24 h, cells fed with added oleic acid; cell number change: measured here: cell count max response; series mostly up to 46.1 µM;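 on cell number change: cells counted by Cell Tracker Red CMTPX staining in the red channel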
Outline: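 Laser-scanning cytometry quantifies lipid droplet accumulation (500–530 nm total intensity; droplet/cell object ratio) in oleic acid-fed (400 uM added) Drosophila S3 cells treated with a concentration series. 20 uM Triacsin C defined 100% inhibition.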
Potency means the concentration at half of the fitted maximal effect.

Row | SMILES | Potency | cell number change
1 | CCc1ccc(C(=O)COC(=O)CNC(=O)CNC(=O)Cc2ccccc2)cc1 | inactive | -4.14%
2 | N/C(=N\OC(=O)c1ccc([N+](=O)[O-])cc1)c1ccc(Br)cc1 | inactive | 19%
3 | CC(=O)N1CCc2cc(Br)cc(S(=O)(=O)NCCCN3CCCC(C)C3)c21 (stereo unspecified) | inactive | -1.7%
4 | CCO[C@@H]1OC(C(=O)N2CCN(Cc3ccccc3)CC2)=C[C@H](C2CC2)[C@H]1CCCO | inactive | 7.31%
5 | COc1ccc(C(CCN(Cc2ccc(OC)c(OC)c2)C(C)=O)c2ccccc2)cc1 (stereo unspecified) | inactive | -3.52%
6 | COc1cn(-c2ccccc2)nc1C(=O)NCc1ccccc1 | inactive | 10.4%
7 | CCC1CCCCN1C(=O)CNCC1CCCO1 (stereo unspecified) | inactive | 14.6%
8 | COc1ccc(C(=O)Nc2nc(-c3ccccc3)c(C(C)=O)s2)c(OC)c1 | inactive | -8.6%
9 | COC(=O)c1c(NC(=O)CN2CCN(C(=O)c3ccco3)CC2)c2c(C)cccc2n1C | inactive | -8.93%
10 | Cc1nn(CCC(=O)N2CCN(S(=O)(=O)c3ccccc3)CC2)c(C)c1C | inactive | 24.4%
11 | CCN(CC(=O)Nc1ccccc1OC)C(=O)C1CCCC1 | inactive | -11%
12 | COC(=O)CNC(=O)CNC(=O)Nc1ccccc1 | inactive | 1.69%
13 | O=C(CSc1ncnc2sccc12)Nc1ccc(S(=O)(=O)N2CCOCC2)cc1 | 14.6 µM (active) | 4.37%
14 | Cc1ccc(CSc2nc3ccccc3c(=O)n2C)cc1 | 16.4 µM (active) | 10.9%
15 | CC1(C)CC2CC(C)(CN2S(=O)(=O)c2ccc(C(=O)Nc3ccc(Cl)c(S(=O)(=O)N4CCOCC4)c3)cc2)C1 (stereo unspecified) | 5.8 µM (active) | –
16 | Cc1cc(C)cc(NC(=O)N2CCC(NC(=O)c3ccccc3C)CC2)c1 | inactive | 4.64%
17 | CC(=O)n1cc([C@@H]2C=C(C(=O)NCc3ccccc3)O[C@H](OCCCCO)C2)c2ccccc21 | inactive | -1.9%
18 | CC(=O)NC12CC3CC(C1)CC(C(=O)Nc1nc4c(C)cccc4s1)(C3)C2 | 5.8 µM (active) | -14.2%
19 | CC(OC(=O)Cc1c(F)cccc1Cl)C(=O)NC1CCCCC1C (stereo unspecified) | 16.4 µM (active) | -24.1%

Row | SMILES | Potency | cell number change
20 | CN1C(=O)c2cccc(NC(=O)CCc3ccccc3)c2C1=O | inactive | -9.83%
21 | Cc1ccc(-n2nc3c(=O)n(CC(=O)NCc4ccc(C)o4)nc(C)c3c2C)cc1 | inactive | -10.7%
22 | COc1ccc(N2C(=O)C3CCCN3C2=S)cc1 (stereo unspecified) | inactive | 13%
23 | COCc1nnc(NS(=O)(=O)c2ccc([N+](=O)[O-])cc2)s1 | 25.9 µM (active) | 7.28%
24 | COc1ccc(Nc2c3c(nc4ccccc24)CCC3)cc1 | inactive | 21.3%
25 | Cn1c(SCC(=O)Nc2ccccc2F)nnc1-c1cccs1 | inactive | 14.3%
26 | COc1ccc(CCNc2c(C=O)c(=O)[nH]c3ccccc23)cc1OC | inactive | –
27 | Cc1ccc(CN2CCN(CC(C)C)C(CCO)C2)s1 (stereo unspecified) | inactive | 20.3%
28 | COc1ccc(C)cc1NS(=O)(=O)c1ccc2c(c1)N(C)CCO2 | 20.6 µM (active) | 6.6%
29 | CC(C)c1ccc(NC(=O)N2CCOCC2)cc1 | inactive | -1.06%
30 | CC1CCCCN1Cc1c(O)ccc2c(=O)c(-c3ccc(Cl)cc3Cl)coc12 (stereo unspecified) | inactive | -3.44%
31 | Cn1c(=O)c2c(SCC(=O)N3CCOCC3)nc(-c3ccccc3Cl)nc2n(C)c1=O | inactive | -19.8%
32 | CNC(=O)C(=O)Nc1cc2c3c(c1)CCN3C(=O)CC2 | inactive | –
33 | CCOC(=O)c1cc(=O)c2c([N+](=O)[O-])ccc(OC)c2o1 | inactive | -14.1%
34 | COCCN=c1scc(-c2ccc3c(c2)NC(=O)CO3)n1/N=C(\C)c1ccc(O)cc1 | inactive | 3.12%
35 | Cc1ccc(NC(=O)c2c(O)c3ccccc3n(C)c2=O)nc1 | inactive | -15.8%
36 | CCN1CCc2nc(NC(=O)C(c3ccccc3)c3ccccc3)sc2C1 | 20.6 µM (active) | -8.16%
37 | CCOC(=O)/C(=N\Nc1ccc(C(C)=O)cc1)c1csc(Nc2ccccc2)n1 | 16.4 µM (active) | 17.1%
